# For some of these results: Entries with a potency or affinity are not part of this list.
# How the values were obtained:
# Design in all cases: scale not given: direction of the effect not stated beside the values
# [1] = biological target: Protein translocase subunit SecA (Escherichia coli (strain K12)) (UniProt P10408); assay: Assay to Identify E. coli SecA ATPase Inhibitors; format: functional; settings: 30 µM
# [2] = biological target: T1, Ubiquitin-activating enzyme e1, putative (Leishmania donovani (strain BPK282A1)) (UniProt E9BSI1); assay: Leishmania donovani Ubiquitin Activating Enzyme (LdE1); format: functional; settings: 30 µM
# T1 sequence (whole entry): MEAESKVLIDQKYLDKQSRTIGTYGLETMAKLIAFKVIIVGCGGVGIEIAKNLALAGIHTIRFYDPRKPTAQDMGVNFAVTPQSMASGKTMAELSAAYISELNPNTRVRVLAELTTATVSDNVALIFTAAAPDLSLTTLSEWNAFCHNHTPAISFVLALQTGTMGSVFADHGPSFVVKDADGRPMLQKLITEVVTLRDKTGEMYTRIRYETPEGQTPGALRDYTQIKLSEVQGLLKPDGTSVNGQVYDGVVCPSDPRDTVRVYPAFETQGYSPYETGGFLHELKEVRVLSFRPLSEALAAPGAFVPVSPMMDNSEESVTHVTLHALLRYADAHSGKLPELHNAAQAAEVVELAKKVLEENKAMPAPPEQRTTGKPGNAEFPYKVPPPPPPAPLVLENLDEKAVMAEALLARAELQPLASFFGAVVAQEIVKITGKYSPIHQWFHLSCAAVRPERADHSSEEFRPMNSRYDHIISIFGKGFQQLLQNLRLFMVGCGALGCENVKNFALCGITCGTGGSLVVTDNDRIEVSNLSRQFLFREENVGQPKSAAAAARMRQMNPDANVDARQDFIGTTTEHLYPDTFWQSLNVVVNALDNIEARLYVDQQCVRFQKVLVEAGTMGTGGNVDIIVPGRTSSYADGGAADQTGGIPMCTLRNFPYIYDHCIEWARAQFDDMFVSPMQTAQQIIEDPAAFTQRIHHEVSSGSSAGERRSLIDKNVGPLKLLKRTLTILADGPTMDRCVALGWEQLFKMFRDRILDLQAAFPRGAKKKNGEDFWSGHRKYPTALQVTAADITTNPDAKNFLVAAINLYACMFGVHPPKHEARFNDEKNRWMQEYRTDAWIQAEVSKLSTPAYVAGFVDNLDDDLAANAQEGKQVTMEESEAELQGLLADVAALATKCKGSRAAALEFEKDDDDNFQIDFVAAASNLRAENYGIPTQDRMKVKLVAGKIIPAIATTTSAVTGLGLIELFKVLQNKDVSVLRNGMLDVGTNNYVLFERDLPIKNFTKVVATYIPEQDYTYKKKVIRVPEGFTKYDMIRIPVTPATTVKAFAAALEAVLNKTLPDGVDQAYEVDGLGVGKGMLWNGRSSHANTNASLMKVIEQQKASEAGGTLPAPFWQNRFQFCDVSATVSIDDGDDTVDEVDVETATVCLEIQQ
# [3] = biological target: AMP-activated protein kinase, AMPK (Homo sapiens) (UniProt P54646+O43741+P54619+Q9UGJ0+Q9Y478+Q13131+Q9UGI9); assay: AMP-dependent Kinase enzyme assay. An in vitro enzyme assay that detects ADP turnover that is directly proportional to AMPK activity. This uses naive AMPK that is activated during the assay with MK-8722; format: functional; settings: 30 µM
# [4] = biological target: Sialic acid-binding Ig-like lectin 9 (Homo sapiens) (UniProt Q9Y336); assay: Hs-Siglec9 ALPHAscreen SOP 20170721; settings: 10 µM
# Trypanosoma cruzi = assay: Trypanosoma cruzi phosphomannomutase and mannose-1-phosphate guanylyltransferase assay; format: functional; settings: 10 µM
# [5] = biological target: T2, Arginase-2, mitochondrial (Homo sapiens) (UniProt P78540); assay: in vitro enzyme assay to detect the production of urea directly proportional to the activity of Arginase II; format: functional; settings: 33.3 µM; further: in the data most compounds retested in dose-response had high values
# T2 sequence (whole entry): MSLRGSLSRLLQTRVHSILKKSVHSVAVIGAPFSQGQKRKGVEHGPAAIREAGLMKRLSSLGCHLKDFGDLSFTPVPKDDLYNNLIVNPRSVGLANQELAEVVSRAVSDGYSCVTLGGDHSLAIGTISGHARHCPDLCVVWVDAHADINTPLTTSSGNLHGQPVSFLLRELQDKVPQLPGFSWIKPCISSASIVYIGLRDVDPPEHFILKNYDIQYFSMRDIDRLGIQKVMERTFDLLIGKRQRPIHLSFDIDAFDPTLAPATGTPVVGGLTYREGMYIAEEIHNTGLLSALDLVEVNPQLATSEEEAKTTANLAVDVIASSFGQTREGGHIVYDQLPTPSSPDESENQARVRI
# [6] = biological target: T3, Proteasome subunit beta (Trypanosoma cruzi) (UniProt O96673); assay: Trypanosoma cruzi proteasome chymotrypsin-like activity (TcProtChymo) assay.; further: in the data most compounds retested in dose-response had high values; format: functional; settings: 9.37 µM
# T3 sequence (whole entry): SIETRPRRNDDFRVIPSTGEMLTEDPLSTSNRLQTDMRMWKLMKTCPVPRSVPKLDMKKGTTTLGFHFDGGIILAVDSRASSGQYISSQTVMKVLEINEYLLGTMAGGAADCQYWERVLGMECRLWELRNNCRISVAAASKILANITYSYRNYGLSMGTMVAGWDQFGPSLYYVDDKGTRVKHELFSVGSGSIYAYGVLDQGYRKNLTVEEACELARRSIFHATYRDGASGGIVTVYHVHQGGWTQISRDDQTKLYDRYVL
# Homo sapiens = organism: Homo sapiens; assay: To identify inhibition of the IFN signalling (Jak-Stat) pathway via expression of an eGFP reporter gene under the control of an IFN-stimulated response element (ISRE) containing MxA promoter.; format: functional; settings: 30 µM
# [7] = biological target: T4, Tyrosyl-tRNA synthetase, putative (Trypanosoma cruzi (strain CL Brener)) (UniProt Q4DSP6); assay: Trypanosoma cruzi tyrosyl tRNA synthetase (TcYRS) _High Tyrosine SOP; format: functional; settings: 30 µM; further: in the data most compounds retested in dose-response had high values
# T4 sequence (whole entry): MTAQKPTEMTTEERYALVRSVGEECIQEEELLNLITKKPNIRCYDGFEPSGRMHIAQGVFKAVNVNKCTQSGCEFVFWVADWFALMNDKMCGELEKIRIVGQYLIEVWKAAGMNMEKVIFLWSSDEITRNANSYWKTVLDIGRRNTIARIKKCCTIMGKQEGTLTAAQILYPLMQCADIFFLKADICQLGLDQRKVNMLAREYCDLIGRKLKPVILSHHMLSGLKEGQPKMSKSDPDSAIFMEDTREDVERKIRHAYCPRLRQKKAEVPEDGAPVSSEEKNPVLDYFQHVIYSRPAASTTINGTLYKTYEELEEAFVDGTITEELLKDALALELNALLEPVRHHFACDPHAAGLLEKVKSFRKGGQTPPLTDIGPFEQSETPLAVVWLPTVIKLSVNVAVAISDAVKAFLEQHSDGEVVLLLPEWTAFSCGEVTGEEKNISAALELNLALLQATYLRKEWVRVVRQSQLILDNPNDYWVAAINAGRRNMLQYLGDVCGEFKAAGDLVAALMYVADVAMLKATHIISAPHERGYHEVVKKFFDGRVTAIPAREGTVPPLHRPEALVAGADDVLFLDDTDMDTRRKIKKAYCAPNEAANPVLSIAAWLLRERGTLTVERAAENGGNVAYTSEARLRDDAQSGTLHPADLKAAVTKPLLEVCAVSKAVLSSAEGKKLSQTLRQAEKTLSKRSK
# [8] = biological target: T4, Tyrosyl-tRNA synthetase, putative (Trypanosoma cruzi (strain CL Brener)); assay: Trypanosoma cruzi tyrosyl tRNA synthetase (TcYRS) SOP; format: functional; settings: 30 µM
# [9] = biological target: Chromo domain-containing protein 1 (Saccharomyces cerevisiae (strain ATCC 204508 / S288c) (Baker's yeast)) (UniProt P32657); assay: ScCHD-1 Enzyme Inhibition Assay; format: functional; settings: 30 µM; further: in the data most compounds retested in dose-response had high values
# Chromo domain-containing protein 1 (Saccharomyces cerevisiae (strain ATCC 204508 / S288c) (Baker's yeast)), sequence (P32657 whole entry, the tested form may be a part): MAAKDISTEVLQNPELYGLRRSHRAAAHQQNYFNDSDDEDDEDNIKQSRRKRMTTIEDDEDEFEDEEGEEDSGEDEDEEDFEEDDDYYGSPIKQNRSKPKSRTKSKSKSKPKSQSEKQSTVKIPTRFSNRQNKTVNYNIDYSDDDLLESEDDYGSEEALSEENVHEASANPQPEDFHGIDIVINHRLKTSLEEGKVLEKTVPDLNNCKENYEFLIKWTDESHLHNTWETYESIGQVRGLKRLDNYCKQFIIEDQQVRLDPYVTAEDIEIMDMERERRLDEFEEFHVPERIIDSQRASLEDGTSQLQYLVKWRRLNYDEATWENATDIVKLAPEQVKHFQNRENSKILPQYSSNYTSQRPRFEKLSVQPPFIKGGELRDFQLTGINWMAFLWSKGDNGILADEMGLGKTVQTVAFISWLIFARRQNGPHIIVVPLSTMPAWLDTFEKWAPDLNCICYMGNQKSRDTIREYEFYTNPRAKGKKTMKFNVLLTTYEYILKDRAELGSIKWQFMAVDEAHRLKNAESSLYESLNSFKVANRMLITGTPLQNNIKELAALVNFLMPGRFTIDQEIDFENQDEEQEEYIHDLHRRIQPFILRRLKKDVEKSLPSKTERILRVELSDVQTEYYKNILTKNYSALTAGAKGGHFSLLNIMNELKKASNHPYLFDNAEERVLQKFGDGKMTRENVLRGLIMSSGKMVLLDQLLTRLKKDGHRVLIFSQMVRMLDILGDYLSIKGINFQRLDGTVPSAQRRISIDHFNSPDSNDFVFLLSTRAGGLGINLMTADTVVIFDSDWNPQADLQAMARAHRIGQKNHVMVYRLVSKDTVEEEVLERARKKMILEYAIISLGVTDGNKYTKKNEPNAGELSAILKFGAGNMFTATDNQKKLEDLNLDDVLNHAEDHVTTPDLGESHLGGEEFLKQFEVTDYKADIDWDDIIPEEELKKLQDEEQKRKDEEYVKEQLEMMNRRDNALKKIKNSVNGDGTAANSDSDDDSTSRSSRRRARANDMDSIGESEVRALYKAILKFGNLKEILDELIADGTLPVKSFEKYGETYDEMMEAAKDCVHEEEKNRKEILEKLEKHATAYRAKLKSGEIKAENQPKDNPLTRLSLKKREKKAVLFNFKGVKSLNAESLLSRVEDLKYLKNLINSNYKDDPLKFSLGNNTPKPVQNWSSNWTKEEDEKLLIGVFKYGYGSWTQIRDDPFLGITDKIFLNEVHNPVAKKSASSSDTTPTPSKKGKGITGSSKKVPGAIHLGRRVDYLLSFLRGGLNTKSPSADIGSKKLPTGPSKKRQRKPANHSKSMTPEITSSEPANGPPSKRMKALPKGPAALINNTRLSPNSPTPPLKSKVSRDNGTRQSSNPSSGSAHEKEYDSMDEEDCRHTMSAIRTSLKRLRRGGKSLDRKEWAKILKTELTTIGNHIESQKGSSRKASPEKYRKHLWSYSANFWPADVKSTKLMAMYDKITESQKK
# Protein translocase subunit SecA (Escherichia coli (strain K12)), sequence (P10408 whole entry): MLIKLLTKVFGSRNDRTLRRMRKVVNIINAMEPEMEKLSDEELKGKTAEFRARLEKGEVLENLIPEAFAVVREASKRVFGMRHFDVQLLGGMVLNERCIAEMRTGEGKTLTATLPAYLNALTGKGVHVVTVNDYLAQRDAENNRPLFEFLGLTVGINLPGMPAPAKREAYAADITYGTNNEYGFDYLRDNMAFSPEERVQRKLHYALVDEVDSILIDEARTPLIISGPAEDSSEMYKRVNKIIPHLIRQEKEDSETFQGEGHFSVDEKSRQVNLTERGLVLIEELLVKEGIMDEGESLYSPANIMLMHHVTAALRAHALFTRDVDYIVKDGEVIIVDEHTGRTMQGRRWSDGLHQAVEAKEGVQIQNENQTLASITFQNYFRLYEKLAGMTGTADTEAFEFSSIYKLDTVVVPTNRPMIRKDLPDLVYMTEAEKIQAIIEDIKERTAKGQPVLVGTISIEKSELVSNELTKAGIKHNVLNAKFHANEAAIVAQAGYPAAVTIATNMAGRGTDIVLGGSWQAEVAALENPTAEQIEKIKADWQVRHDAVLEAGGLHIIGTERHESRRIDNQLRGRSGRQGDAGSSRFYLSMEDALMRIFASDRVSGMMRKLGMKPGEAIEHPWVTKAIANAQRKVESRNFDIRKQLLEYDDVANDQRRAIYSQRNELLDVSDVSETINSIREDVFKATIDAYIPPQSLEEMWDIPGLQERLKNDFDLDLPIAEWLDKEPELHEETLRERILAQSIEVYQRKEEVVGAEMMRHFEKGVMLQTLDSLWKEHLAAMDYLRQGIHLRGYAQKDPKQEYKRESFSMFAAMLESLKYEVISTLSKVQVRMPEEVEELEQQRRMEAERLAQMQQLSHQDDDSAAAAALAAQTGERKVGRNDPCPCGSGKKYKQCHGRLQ
# Sialic acid-binding Ig-like lectin 9 (Homo sapiens), sequence (Q9Y336 whole entry): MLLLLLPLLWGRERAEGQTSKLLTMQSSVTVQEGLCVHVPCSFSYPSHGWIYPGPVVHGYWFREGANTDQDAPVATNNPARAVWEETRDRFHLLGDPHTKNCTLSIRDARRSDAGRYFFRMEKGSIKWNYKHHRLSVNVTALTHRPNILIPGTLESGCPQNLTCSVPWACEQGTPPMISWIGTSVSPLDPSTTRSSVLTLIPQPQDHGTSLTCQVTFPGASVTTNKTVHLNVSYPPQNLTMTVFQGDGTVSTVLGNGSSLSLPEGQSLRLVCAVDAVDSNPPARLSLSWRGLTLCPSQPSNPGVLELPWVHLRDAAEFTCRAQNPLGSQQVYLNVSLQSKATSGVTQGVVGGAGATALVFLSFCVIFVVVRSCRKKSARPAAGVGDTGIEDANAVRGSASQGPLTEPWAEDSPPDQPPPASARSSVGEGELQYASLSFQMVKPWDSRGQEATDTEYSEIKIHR
SMILES,Percent Effect [1],Percent Effect [2],Percent Effect [3],Percent Effect [4],Percent Effect (Trypanosoma cruzi),Percent Effect [5],Percent Effect [6],Percent Effect (Homo sapiens),Percent Effect [7],Percent Effect [8],Percent Effect [9]
Cc1ccc(C(=O)N(C)Cc2cc(Br)cs2)c(=O)[nH]1,1.09%,7.89%,5.18%,-2.8%,-3.8%,-3.55%,23.3%,0.327%,5.32%,7.79%,-3.78%
Cc1ccc(C)c(OC2CCN(C(=O)c3ccc(C)[nH]c3=O)CC2)c1,-3.58%,15.8%,-5.18%,6.14%,8.84%,1.53%,10.9%,11.6%,5.39%,12.2%,-11.4%
CCc1ncc2c(n1)CN(Cc1nc(-c3ccsc3)oc1C)CC2,-6.04%,-18.4%,-33%,12.2%,-1.77%,-0.719%,9.73%,-1.35%,19.2%,16.1%,2.49%
Cn1ncc2c(=O)[nH]c(CN(Cc3cccc(F)c3)C3CC3)nc21,-4.78%,15.6%,1.73%,-0.0963%,8.05%,3.92%,16.1%,-5.95%,8.74%,24.4%,-7.35%
NC(=O)COc1ccc(CNCc2ccc(F)cc2F)cc1,-2.69%,6.94%,-4.07%,9.21%,3.01%,24.7%,8.42%,-28.4%,9.47%,12.8%,-5.67%
CC(=O)Nc1nc(CN2CCCC2c2cnn(C)c2)cs1 (stereo not drawn),-7.62%,20.2%,-9.48%,17.6%,9.54%,-6.46%,6.31%,-5.41%,7.39%,21.5%,-5.9%
Cc1cnn(CC2CN(CCc3ccncc3)CCO2)c1 (stereo not drawn),-4.16%,5.48%,0.214%,-1.34%,-0.783%,3.18%,4.08%,-14.5%,3.23%,5%,-0.563%
CN(C)C(=O)[C@H]1C[C@@H]2CN(S(=O)(=O)Cc3ccccc3)C[C@H]1O2,-2.48%,13.3%,5.4%,-3.98%,-1.38%,3.96%,7.49%,-3.98%,5.32%,11.5%,-6.01%
